Results as given in PubChem BioAssay AID686979 (National Center for Advancing Translational Sciences (NCATS), 2013).
About 50,000 (12%) of roughly 420,000 compounds were called active. Where a call stands in place of a potency, no number is given. Inconclusive results (about 26%) are left out. The call rests on the fitted dose curve; in most records, active means well fitted inhibition curve with a large enough effect; inconclusive means small, poorly fitted or top-dose-only effect; inactive means flat fitted curve, though single readings scatter. This excerpt belongs to a sample that is enriched for actives.

assay: qHTS for Inhibitors of human tyrosyl-DNA phosphodiesterase 1 (TDP1): qHTS in cells in presence of CPT; details: chicken DT40 Tdp1-/-;hTDP1 cells + 20 nM CPT, ATP luminescence, 48 h; series mostly up to 46.2 µM; further: nearly all actives have a fitted effect of over 55% in size
Summary of the method: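 Chicken DT40 Tdp1-/- cells stably complemented with human TDP1 were seeded at 400 cells/well in medium containing 20 nM camptothecin, exposed to pin-transferred compounds, and grown at 37 °C for at least 48 hr. Viability was read as ATP luminescence.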
Potency means the concentration at half of the fitted maximal effect.

Row | SMILES | Potency
1 | COc1cc(C)ccc1OCC(=O)OCC(=O)c1ccc[nH]1 | inactive
2 | COc1ccc(S(=O)(=O)N2CCN(c3ncnc4c(-c5ccccc5)nsc34)CC2)cc1 | 16.4 µM (active)
3 | COc1ccc(OC)c(NC(=O)C2CCN(S(=O)(=O)c3ccc(C)cc3)CC2)c1 | inactive
4 | CCS(=O)(=O)Nc1cc(C(=O)OC)ccc1C(=O)OC | inactive
5 | Cc1ccc2c(=O)c(C(=O)c3cccc(Cl)c3)cn(CC(=O)NCc3ccccc3)c2n1 | inactive
6 | Nc1nnc(SCC(=O)Nc2ccc3nc(SCC(=O)Nc4ccccc4)sc3c2)s1 | 13 µM (active)
7 | Cc1nc(N2CCOCC2)c2c(C(=O)NCc3cccc(Cl)c3)c(C)oc2n1 | inactive
8 | CCOC(=O)C1(O)CC(C)=NN1C(=O)c1cccc(Br)c1 (centres undefined) | inactive
9 | CN(CCC(=O)Nc1cc(S(=O)(=O)N(C)C)ccc1Cl)CC(=O)Nc1ccc(F)cc1 | inactive
10 | CC1=C(C(=O)N(C)C)CC(CC(=O)NCCN2CCOCC2)C(=O)N1Cc1ccccc1 (centres undefined) | inactive
11 | CC(C)c1ccc(C2C(C(=O)c3ccco3)=C(O)C(=O)N2CC2CCCO2)cc1 (centres undefined) | 20.6 µM (active)
12 | COc1ccc(S(=O)(=O)Nc2ccc3oc(C)c(C(C)=O)c3c2)cc1 | 3.26 µM (active)
13 | CCOC(=O)c1sc(NC(=O)c2sc(C)nc2C)nc1C | inactive
14 | CCN(C(=O)CSc1ncnc2c1cnn2-c1ccccc1)C1CCS(=O)(=O)C1 (centres undefined) | inactive
15 | CC(C)(O)C1=C[N+](=O)CC=C1 | inactive
16 | COCCNC(=O)C1CCN(C(=O)C2CC(=O)N(c3ccc(C)cc3)C2)CC1 (centres undefined) | inactive
17 | CCOC(=O)c1ccc(NC(=S)N2CCN(c3ccccn3)CC2)cc1 | inactive
18 | O=C(C1CCC(Cn2c(=O)c3sccc3n(Cc3ccccc3F)c2=O)CC1)N1CCCCC1 (centres undefined) | 23.1 µM (active)
19 | CCC1OC(c2ccc([N+](=O)[O-])cc2)=Nc2ccccc21 (centres undefined) | inactive
20 | Cc1ccc(NC(=O)NC(=O)CSc2nnc(-c3ccc(OC(F)F)cc3)n2N)c(C)c1 | inactive
21 | O=C1c2ccccc2C(=O)c2c1cccc2N1CCN(C/C=C/c2ccccc2)CC1 | inactive
22 | O=C(CSc1nc2ccccc2c(=O)n1CCCO)N1CCc2ccccc21 | inactive
23 | CC(C)(C)NC(=O)C(CCc1ccccc1)n1c(=O)c(-c2ccccc2)nc2ccccc21 (centres undefined) | 5.17 µM (active)
24 | COc1ccccc1-c1sc2ccccc2c1-c1ccc(C(C)=O)cc1 | inactive
25 | COC(=O)Nc1ccc(S(=O)(=O)Nc2cc(OC)nc(OC)n2)cc1 | inactive
26 | CC(C)CN(C(=O)CSc1nncn1C)C1CCS(=O)(=O)C1 (centres undefined) | inactive

Row | SMILES | Potency
27 | O=C(CN1CCC(NC(=O)Nc2ccccc2)CC1)Nc1cccc([N+](=O)[O-])c1 | inactive
28 | COc1ccccc1CNC(=O)COc1ccc(C)nc1[N+](=O)[O-] | inactive
29 | O=C(Nc1nc2ccc([N+](=O)[O-])cc2s1)c1ccc(S(=O)(=O)N2CCCc3ccccc32)cc1 | 4.61 µM (active)
30 | Cc1cc(C)c[n+](-c2nc3ccccc3nc2[N-]S(=O)(=O)c2cccs2)c1 | inactive
31 | Nc1nc(SCc2ccc([N+](=O)[O-])cc2)c2ncn(C3OC(CO)C(O)C3O)c2n1 (centres undefined) | inactive
32 | COc1ccc(C(=O)NCCSc2ccccc2C)cc1 | inactive
33 | O=c1c2ccccc2nc2n1C(CSc1ccc(F)cc1)CN2 (centres undefined) | inactive
34 | Cc1cc(C)cc(OCC(=O)Nc2c(C(=O)c3ccccc3)oc3ccccc23)c1 | inactive
35 | Cc1ccc(-c2nc3c(C)cc(Br)cn3c2Cc2ccccc2)cc1 | inactive
36 | C=CCNC(=S)NNC(=O)c1ccc(Br)o1 | inactive
37 | Cc1cc(S(=O)(=O)NCc2ccccn2)c(Cl)cc1Cl | inactive
38 | Cc1cccc(-n2ncc(C(=O)N3CCN(c4ccc(Cl)cc4)CC3)c2C2CCN(C(=O)OC(C)(C)C)CC2)c1 | 14.6 µM (active)
39 | COc1ccccc1-c1nnc(-c2ccc(F)cc2)o1 | inactive
40 | CSCCC(=O)N1CCCC(CNC(=O)c2ccccc2Cl)C1 (centres undefined) | inactive
41 | COc1ccc(C2CC(c3ccccc3)Nc3ncnn32)cc1 (centres undefined) | inactive
42 | O=C(Cc1ccc(Cl)cc1)NC1CCS(=O)(=O)C1 (centres undefined) | inactive
43 | COc1ccc(OCC(=O)NNC(=O)c2cccc(C)c2)cc1 | inactive
44 | CCOC(=O)N1CCC(NC(=O)Cn2cc3c(n2)CCCCC3)CC1 | inactive
45 | O=C(O)c1ccccc1-c1ccccc1C(=O)Nc1ccccc1Br | inactive
46 | O=C(c1ccco1)N1CCN(C(=O)C2CCCN(S(=O)(=O)c3cccc4nsnc34)C2)CC1 (centres undefined) | inactive
47 | O=C(/C=C/c1cccc(F)c1)NC1CC1 | inactive
48 | Cc1nn(Cc2ccccc2)c(C)c1C(=O)NCCCN1CCCC1=O | inactive
49 | CCCCOC(=O)CSc1ncnc2sc3c(c12)CCC(C)C3 (centres undefined) | inactive
50 | CCCNC(=O)C1(C)CCN(C(=O)c2ccccc2OC(F)(F)F)C1 (centres undefined) | inactive
51 | CC(=O)Nc1ccc(NC(=O)c2ccc3c(c2)C(=O)N(c2ccccc2C)C3=O)cc1 | inactive
52 | O=C1C(Cl)=C(Oc2ccccc2)C(=O)c2ccccc21 | 0.326 µM (active)

Row | SMILES | Potency
53 | CCOC(=O)c1c(NC(=O)c2ccc(Br)o2)sc2c1CCCC2 | inactive
54 | COCCNC(=O)c1ccc2c(c1)N=C(C)c1cc(C)ccc1S2 | 0.517 µM (active)
55 | CCCOc1ccc(Cc2c(O)nc(N)[nH]c2=O)cc1C | inactive
56 | O=S(=O)(c1cccc(C(F)(F)F)c1)N1CCN(c2nc(-c3cccs3)nc3ccccc23)CC1 | inactive
57 | O=S(=O)(c1ccccc1)N1CCc2ccccc21 | inactive
58 | O=C(CCl)N(Cc1cccc([N+](=O)[O-])c1)c1cccc(Cl)c1 | 2.31 µM (active)
59 | Cc1ccc(OCc2n[nH]c(=S)n2-c2ccccc2)cc1 | inactive
60 | CC(C)CC(=O)NC(=S)Nc1cc(C(=O)O)ccc1Cl | inactive
61 | COc1ccc(-n2ccn(CC(=O)Nc3ccc(C)c(C)c3)c(=O)c2=O)cc1OC | inactive
62 | Cc1ccc(S(=O)(=O)N(Cc2nc(-c3ccc(Cl)cc3)no2)C2CCCCC2)cc1 | 16.4 µM (active)
63 | CC1CCN(C(=O)/C(=C\c2ccccc2F)NC(=O)c2ccccc2)CC1 | inactive
64 | C=CCn1nc(-c2ccccc2)c2c(C)onc2c1=O | inactive
65 | O=C(CN1C2=NCCN2c2ccccc21)c1cccs1 | inactive
66 | COc1ccc(CNC(=O)C2CCN(S(=O)(=O)c3ccc(SC)cc3)CC2)cc1 | inactive
67 | Cc1cc(C)c(CN2CCN(C(=O)Cn3ccc(NC(=O)OCc4ccccc4)nc3=O)CC2)c(C)c1 | 5.17 µM (active)
68 | O=C(O)CCn1cc(/C=C/C(=O)c2ccc(Cl)cc2)c(-c2cccc(Br)c2)n1 | 20.6 µM (active)
69 | CCOC(=O)c1[nH]c2c(c1-c1ccccc1)C(=O)CC(c1ccc(Cl)cc1)C2 (centres undefined) | inactive
70 | CC(C)(C)c1ccc(C(=O)Nc2ccc3c(c2)CCCN3C(=O)c2cccs2)cc1 | 5.8 µM (active)
71 | COc1cccc(Cn2c(=O)cnc3cncnc32)c1 | 1.46 µM (active)
72 | CCOC(=O)c1ccc(NC(=O)c2c(NCc3cccc(OC)c3)sc3c2CCC3)cc1 | 10.3 µM (active)
73 | CC1(C(=O)Nc2ccc3c(c2)OCCO3)CSCC(=O)N1CCOc1ccccc1 (centres undefined) | inactive
74 | CC(=O)c1c(C)[nH]c(C(=O)N2CCN(S(=O)(=O)c3ccc(F)c(F)c3)CC2)c1C | 0.231 µM (active)
75 | CCN(C(=O)COc1ccc(C(=O)c2ccccc2)cc1)c1ccccc1 | 18.4 µM (active)
76 | O=C(Nc1nnc(C2CC2)s1)C1=NN(C2CCS(=O)(=O)C2)C(=O)CC1 (centres undefined) | inactive
77 | COc1ccc2[nH]c3c(c2c1)CCN1C(=O)C(CC(=O)NCc2cccc(C(F)(F)F)c2)C[C@H](C(=O)N2CCOCC2)[C@@]31C (some centres undefined) | inactive
78 | CN1C(C(=O)NCC2CC2)CC2Cn3c(nc4ccccc43)C21 (centres undefined) | inactive

Row | SMILES | Potency
79 | CSc1ccc(CNC(=O)C2(C)CCCN2C)cc1 (centres undefined) | inactive
80 | CCOC(=O)c1cccc(NC(=O)CCn2nnc3ccccc32)c1 | inactive
81 | CCOc1ncccc1C(=O)Nc1ccc2c(c1)OCCO2 | inactive
82 | O=C(/C=C/c1ccccc1)N/C(=C/c1ccccc1)C(=O)Nc1ccccc1O | inactive
83 | CC(=O)NCCC(=O)Nc1cc(S(=O)(=O)N2CCOCC2)ccc1N1CCOCC1 | inactive
84 | O=P(O)(O)C(O)c1ccc2ccccc2c1 (centres undefined) | inactive
85 | O=C(NC1(C(F)(F)F)NC(=O)N(Cc2cccnc2)C1=O)c1ccccc1Cl (centres undefined) | inactive
86 | O=C(NC1CCCC1)C(c1ccco1)N(C(=O)c1ccco1)c1ccc(F)cc1 (centres undefined) | inactive
87 | CCOc1cc(S(=O)(=O)NCc2ccc3c(c2)OCO3)ccc1F | inactive
88 | CCOC(=O)C(C)n1cnc2scc(-c3ccc(C)c(C)c3)c2c1=O (centres undefined) | inactive
89 | Cc1cc(C(F)(F)F)nn1-c1nc(-c2ccco2)cc(C(F)(F)F)n1 | inactive
90 | COC(=O)c1c(NC(=O)COc2ccc(Cl)cc2Cl)sc2c1CC(C)(C)NC2(C)C | 7.31 µM (active)
91 | OC(c1ccccc1)c1nc(/C=C/c2ccc(C(F)(F)F)cc2)cs1 (centres undefined) | inactive
92 | NNC(=O)C1CC(O)CN1S(=O)(=O)c1ccc(Cl)cc1 (centres undefined) | inactive
93 | Cc1cc(C)cc(NC(=O)NCc2ccccn2)c1 | inactive
94 | COc1ccc(C2=NN(C(=O)c3ccccc3C(=O)O)C(c3ccccc3O)C2)cc1 (centres undefined) | inactive
95 | O=C(CCNC(=O)c1ccccc1Cl)NN=Cc1ccco1 | inactive
96 | COc1ccc(/C=C/C(=O)NC(=S)N2CCCC(C(N)=O)C2)cc1 (centres undefined) | inactive
97 | CCc1nnc(SCc2nc(-c3cccc(C)c3)oc2C)c2cc3sc(C)cc3n12 | inactive
98 | CC1CCCCC1NC(=O)c1cc(=O)[nH]c2ccccc12 (centres undefined) | inactive
99 | O=C(O)CSCc1nc2ccccc2s1 | inactive
100 | CN(CCc1ccccc1)c1ccc([N+](=O)[O-])cn1 | inactive
101 | O=C(CCl)Nc1cccc(CP(=O)(c2ccccc2)c2ccccc2)c1 | 3.26 µM (active)
102 | CC(C)(C)C1CCC(C(=O)NCC(c2cccs2)N2CCOCC2)CC1 (centres undefined) | 16.4 µM (active)
103 | O=C(CCNC(=O)c1ccc(Br)cc1)NCC(c1ccco1)N1CCCCC1 (centres undefined) | inactive
104 | O=C(Cn1cnc2ccccc2c1=O)NNC(=O)c1ccccc1F | inactive
